Screening results: PubChem BioAssay, several laboratories
Anthrax LF inh2 – inhibitors of Bacillus anthracis lethal factor protease. P15917. multiplex microsphere protease cleavage assay, LF. inhibition, % at 10 µM. 360,000 compounds, 0.12% hits. AID 588501; note: plate controls were buffer without enzyme for full effect and enzyme alone for no effect
BoNT F protease – inhibitors of Botulinum neurotoxin F light chain protease; Multiplex microsphere protease cleavage assay, flow cytometry; inhibition, % at 10 µM; 360,000 compounds, 0.22% hits; AID 588497; in the data active = inhibition above about 35%, passing the limit was not always enough; inconclusive = no clear call, values can overlap the other calls; note: plate controls were buffer without enzyme for full effect and enzyme alone for no effect
FBA Mtb inh – Mtb fructose-bisphosphate aldolase inhibition; P9WQA3; purified M. tuberculosis FBA, fluorescence read-out; AID 588726; inhibition, % at 1 µM; 360,000 compounds, 2.3% hits; in the data active = inhibition above about 27%;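 note: 0% = vehicle and 100% = reference inhibitor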
BoNT-A LC inh2 – BoNT A light chain protease inhibition. multiplex microsphere protease substrate cleavage, flow cytometry. inhibition, % at 10 µM. 360,000 compounds, 0.17% hits. AID 588499; note: plate controls were buffer without enzyme for full effect and enzyme alone for no effect
Bead autofluor – flagged as autofluorescent in microsphere protease counterscreen | 360,000 compounds, 3.1% hits | AID 624483 | fluorescence intensity (no concentration beside the values) | compound autofluorescence counterscreen, microsphere flow cytometry; hits give high values; in the data active = fluorescence intensity above about 16000; inconclusive = no clear call, values can overlap the other calls
GDH-TPI counter – GDH-TPI coupled enzyme inhibition counter-screen; AID 588335; GDH-TPI coupled enzyme counterscreen, NADH absorbance; inhibition, % at 4.8 µM; 360,000 compounds, 1.2% hits; in the data active = inhibition above about 30%;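 note: 0% = DMSO wells and 100% = wells lacking the enzyme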
* = called active by the depositor; ? = inconclusive; . = no result shown. The list is not random: actives were taken first. Their share in the collection is about 6.6%. Cut-off read from the data, not from the text of the source, unless noted: active = inhibition above about 30%; inconclusive = no clear call, values can overlap the other calls; inactive = below that.

SMILES	Anthrax LF inh2	BoNT F protease	FBA Mtb inh	BoNT-A LC inh2	Bead autofluor	GDH-TPI counter
Cc1nc2ccc(C(=O)N(C)Cc3ccco3)cn2c1N(C)CC1CCCCC1	-5	-5	-1	-1	2885	8
O=C(Nc1cc(SCCO)cc([N+](=O)[O-])c1)c1ccc(Br)o1	-1	-3	1	0	2195	-2
O=C(O)CSCC(=O)Nc1ccc(-c2nc3ccccc3s2)cc1	-13	-105	116*	-2	4243	23
CC1(C)CC(=O)C(C(c2cccnc2)C2C(=O)CC(C)(C)CC2=O)C(=O)C1	1	6	-4	2	22323*	-2
COc1ccc(S(=O)(=O)NC(=O)C2(C)CCN2C(=O)C2CC2)cc1 (stereo unspecified)	-7	-5	-1	0	3875	8
Fc1ccc(NC(=S)Nc2cccnc2)cc1	3	3	5	-2	3821	0
O=C(Nc1nccs1)c1ccc(NC(=O)c2ccco2)cc1	-4	-6	-2	-2	17273*	24
Cc1sc2nc(C(C)C)nc(SCC(=O)N3CCOCC3)c2c1C	-4	-6	-1	1	4398	-1
COc1cccc(-n2c(SCC(=O)O)nnc2-c2cccnc2)c1	-1	-2	0	0	10541	-3
COc1cc(C)c(Cl)cc1S(=O)(=O)NCCN1CCOCC1	-3	-2	-3	-3	23984*	-2
CCn1cc(C(=O)N2CC(C)CC(C)C2)c(=O)c2cc(S(=O)(=O)N3CCOCC3)ccc21 (stereo unspecified)	1	-4	-3	-2	24578*	29
O=C(CSC(=S)N1CCCCC1)Nc1nc(-c2ccccc2)c(-c2ccccc2)o1	-10	2	4	1	21247*	-4
CC(NC(=O)c1cccs1)c1ccc2c(c1)OCO2 (stereo unspecified)	-1	-1	1	0	20040*	-2
CN1C(=O)CC(N2CCN(C(=O)CN3CCCC3)CC2)C1=O (stereo unspecified)	1	-6	2	-2	24470*	-8
OC(CNCCCCNCC(O)C(F)(F)F)C(F)(F)F (stereo unspecified)	-4	-3	-5	0	4558	3
CC(C)CSc1ncc(-c2cccc(C(F)(F)F)c2)cn1	2	0	2	?	19690*	-9
CCc1cc(=S)n2c([nH]c3ccccc32)c1C#N	-6	7	9	6	4112	-1
Cc1ccc(Cn2c(CN3CCOCC3)nc3c2c(=O)[nH]c(=O)n3C)cc1	-2	2	1	4	22053*	1
Cc1ccc(NC(=O)CSc2nnc(-c3ccccc3C)o2)cc1C	.	.	2	.	.	0
CCN(Cc1ccncc1)Cc1ccc(OC)cc1OC	-1	5	-1	2	3596	15
O=[N+]([O-])/C=C/c1cn(Cc2ccc(Cl)cc2)c2ccccc12	21	12	-5	39*	4418	5
O=C(CCN1C(=O)c2ccccc2C1=O)Nc1sc2c(c1C(=O)NCc1ccco1)CCCC2	-10	-6	-1	?	23594*	-4
COc1cccc(/C=N/Nc2nccnc2Cl)c1O	-1	-8	-5	-1	3850	8
COc1ccc(CCC(=O)N2CCC3(CC2)OCCO3)cc1	-5	0	0	0	16327*	7
Cc1cccc(C)c1OCc1nnc(SCC(=O)NCCc2ccccc2)o1	-2	-6	-2	?	23122*	1
SMILES	Anthrax LF inh2	BoNT F protease	FBA Mtb inh	BoNT-A LC inh2	Bead autofluor	GDH-TPI counter
O=C(OCc1ccc(COC(=O)c2cccnc2Cl)cc1)c1cccnc1Cl	-7	-4	2	0	4600	2
CCN1C(=O)C(CC(=O)NCc2ccc(Cl)cc2)N(CC)C1=O (stereo unspecified)	0	-1	1	-1	20390*	2
Cc1ccccc1Cn1nnc2c1C(=O)c1ccccc1C2=O	1	-5	4	0	?	2
COc1ccc(NC2=NCC(Cc3ccc(Br)cc3)S2)cc1 (stereo unspecified)	-4	-18	-7	0	2041	10
C=CCNS(=O)(=O)c1ccc(C(=O)OCc2cc(=O)oc3cc(OC)ccc23)cc1	-3	-8	20	-3	6999	7
CCCCN1CNC(=S)N(c2cc(C)ccc2C)C1	0	-2	2	0	21773*	4
CCOc1ccc2c(C)c(C)c(=O)oc2c1OCC	-3	-3	15	-2	23673*	8
COc1cc(SC)ccc1C(=O)NCCOc1c(C)cc(C)cc1C	-2	-1	-3	0	20169*	-14
Cc1ccc(S(=O)(=O)NCCOCCNS(=O)(=O)c2ccc(C)cc2)cc1	2	0	0	0	16362*	13
Cc1ccc2c(c1)N(C(C)C(=O)NCCc1ccccc1)C(=O)CO2 (stereo unspecified)	-1	-3	-1	?	20536*	1
O=C(O)c1ccccc1C(=O)Nc1ccccn1	-2	1	14	1	23171*	3
COC(=O)[C@H](CCSC)NS(=O)(=O)c1ccccc1Br	3	-2	1	0	3920	7
O=S(=O)(c1cccc(F)c1)N1CCN(Cc2cc3c(cc2Br)OCCO3)CC1	-3	0	-2	1	3617	6
CN(C)S(=O)(=O)c1ccc(NC(=O)COc2cccc3c2OC(C)(C)C3)cc1	-1	10	0	2	5680	-2
O=C(CN1CC(=O)Nc2ccccc21)NCCc1ccc(Cl)cc1Cl	5	12	2	2	4398	1
Cc1ccc(NC(=O)COc2ccc(Br)cc2CO)cc1	-1	-8	-3	-5	22055*	-6
CC1(C)CC(=O)CC(C)(C)N1OC(=O)c1ccncc1	-13	-1	0	?	23714*	0
COc1ccccc1NC(=O)Cc1nnc(SCC(=O)Nc2nccs2)n1C	0	3	0	1	4942	-8
CCOC(=O)Cn1cc(/C=C(/C#N)C(=O)NC(C)C)c2ccccc21	2	3	3	0	4840	4
COc1cccc(C2=NCCc3cc4c(cc32)OCO4)c1OC	-4	-6	-1	0	7578	11
CCOC(=O)C1(C)CCCCN1C(=O)c1ccc(F)c(C)c1 (stereo unspecified)	-2	1	0	0	3680	-1
COCCn1c(-c2ccccc2)nc(=S)c2c1CC(C)(C)OC2	-2	1	-3	0	2565	37*
O=C(c1ccc2ccccc2c1)N1CCCC1	-4	20	1	1	3408	-2
